# Some of the results follow. The source made the active and inactive calls.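 The calls were made as follows, unless noted: active = signal rise of 40% or more at 20 µM, treated as a fluorescence artifact; inactive = the rest.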
# What was measured:
# [1] = target: Sentrin-specific protease 8 (Homo sapiens) (UniProt Q96LD8); assay: human SENP8 peptidase blockers, hit retest – biochemical, luminescence, single concentration, confirmation (AID 488912;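 active = mean inhibition across replicates above about 50%, limit read from the data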); conditions: Recombinant SENP8, Z-RLRGG-aminoluciferin luminescence, 60 min; at 12.5 µM; stronger effect = higher value
# [2] = target: Sentrin-specific protease 6 (Homo sapiens) (UniProt Q9GZR1); assay: inhibition of human SENP6 catalytic domain – biochemical, luminescence, single concentration, confirmation (AID 488915;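 active = mean inhibition above about 50% in the one-dose retest, limit read from the data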); conditions: recombinant SENP6, Z-RLRGG-aminoluciferin luminescence; at 12.5 µM; stronger effect = higher value
# [3] = target: Sentrin-specific protease 7 (Homo sapiens) (UniProt Q9BQF6); assay: human SENP7 peptidase blockers, hit retest – biochemical, luminescence, single concentration, confirmation (AID 488917;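 active = mean inhibition above about 50% in the one-dose retest, limit read from the data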); conditions: recombinant SENP7, Z-RLRGG-aminoluciferin luminescence, 40 min; at 12.5 µM; stronger effect = higher value
# Caspase-3 (Homo sapiens) = Caspase-3 (Homo sapiens) (UniProt P42574); assay: human caspase-3 activity blockade, out-of-family – biochemical, single concentration, selectivity assay for SENP inhibitor project, confirmation (AID 488918;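 active = mean inhibition above about 50%, limit read from the data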;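 also: plate controls were enzyme with DMSO for no effect and wells without caspase-3 for full effect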); conditions: purified caspase-3, Z-DEVD-aminoluciferin luminescence, 60 min; at 12.5 µM; stronger effect = higher value
# [4] = Ultra-Glo luciferase signal interference – biochemical, single concentration, SENP8 reaction pre-completed, artefact control for SENP inhibitor project, confirmation (AID 488919;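 active = mean inhibition above about 50% when retested at one dose, limit read from the data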;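 also: plate controls were DMSO wells with completed reaction for no effect and substrate without enzyme for full effect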); conditions: Pre-incubated SENP8/Z-RLRGG-aminoluciferin, luciferase luminescence interference; at 12.5 µM; stronger effect = higher value
# [5] = apoptosome-driven caspase-3 activation blockers – biochemical, fluorescence, DEVD-Rh110, 20 µM, confirmation (AID 504614;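 active = mean inhibition of at least 40% at 20 µM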;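 also: plate controls were DMSO wells for no effect and DEVD-CHO caspase inhibitor control wells for full effect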); conditions: reconstituted apoptosome, caspase-3 DEVD-Rh110 fluorescence; at 20 µM; stronger effect = higher value
# [6] = detection-step artefacts after completed caspase reaction – biochemical, fluorescence, Rh110, 20 µM, artefact control for Apaf-1 inhibitor project, confirmation (AID 504615); conditions: quenched caspase reaction, at 20 µM, stronger effect = higher value
# [7] = fluorescence interference of Apaf-1 inhibitor hits, dose response, artefact control for Apaf-1 inhibitor project (AID 588538; call rule not given here); conditions: fluorescence interference counterscreen, Apaf-1 assay format
# [8] = target: Tumor necrosis factor receptor superfamily member 10B (Homo sapiens) (UniProt O14763); assay: viability loss of caspase-8 NB7 cells with TRAIL – with/without TRAIL, luminescence panel, confirmation (AID 651596; in the data active = activity above about 50%); conditions: NB7 neuroblastoma + caspase-8, TRAIL sensitization, NB7 Caspase-8, with TRAIL, mean of runs, at 10 µM, stronger effect = higher value
# [9] = as above; conditions: NB7 neuroblastoma + caspase-8, without TRAIL, NB7 Caspase-8, without TRAIL, mean of runs, at 10 µM
# [10] = target: Protein Mdm4 (Homo sapiens) + E3 ubiquitin-protein ligase Mdm2 (Homo sapiens) (UniProt O15151+Q00987); assay: human Mdm2/MdmX binding disruption – cell-based, luminescence, single concentration, set 2, confirmation (AID 504601;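 active = mean inhibition of the luminescence signal across two replicates at or above 26 percent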); conditions: SaOS-2 split-luciferase Mdm2/MdmX complementation, at 8 µM, stronger effect = higher value
# [11] = HIF-2a driven luciferase blockers, single dose – luminescence, 786-0 RCC cells, confirmation (AID 651580;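 active = mean inhibition across four replicates of at least 40 percent at the single tested concentration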); conditions: HIF-2a luciferase reporter luminescence, overnight, at 18.8 µM, stronger effect = higher value
# [12] = HIF-1a luciferase reporter signal reduction – MiaPaCa-2 cells, single concentration, counter-screen for HIF-2a inhibitor project, confirmation (AID 651589;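 active = mean inhibition of the reporter signal across four replicates at the single tested dose of 50% or more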); conditions: MiaPaCa-2 HIF-1a luciferase reporter, desferoxamine, overnight; at 18.8 µM; stronger effect = higher value
# [13] = NF-kB reporter suppression in CF airway cells – cell-based, GFP fluorescence, single concentration, confirmation (AID 602472; in the data active = inhibition above about 40%;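 also: stimulus PAF is a Pseudomonas aeruginosa filtrate and not platelet activating factor; plate controls were DMSO wells with stimulus for no effect and unstimulated DMSO wells for full effect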); conditions: KKLEB CF airway cells, PAF-induced NF-kB-GFP fluorescence, overnight; at 5 µM; stronger effect = higher value
# [14] = NFkB reporter suppression in cystic fibrosis bronchial cells – cell-based, uHTS hits, panel, cytotoxicity readout, dose response (AID 624344); conditions: CF bronchial epithelial cells, PAF-induced NFkB reporter inhibition, with PAF, run 1; at 79 µM (top of the series) unless noted
# [15] = as above; conditions: CF bronchial epithelial cells, PAF-induced NFkB reporter inhibition, with PAF, run 2; at 79 µM (top of the series) unless noted
# Sequence of Sentrin-specific protease 7 (Homo sapiens) (Q9BQF6 706-1050 limits assumed): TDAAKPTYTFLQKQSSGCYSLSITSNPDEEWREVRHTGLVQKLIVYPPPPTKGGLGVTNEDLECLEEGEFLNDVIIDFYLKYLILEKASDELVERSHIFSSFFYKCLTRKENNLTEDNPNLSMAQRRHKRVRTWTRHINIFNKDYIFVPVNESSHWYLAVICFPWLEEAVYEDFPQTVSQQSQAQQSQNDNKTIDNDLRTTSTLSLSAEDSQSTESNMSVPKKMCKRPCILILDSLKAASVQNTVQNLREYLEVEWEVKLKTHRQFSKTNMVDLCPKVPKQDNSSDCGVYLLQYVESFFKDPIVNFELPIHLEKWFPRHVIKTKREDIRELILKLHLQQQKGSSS
# Sequence of Sentrin-specific protease 8 (Homo sapiens) (Q96LD8 whole entry, looked up, the tested form may be a part): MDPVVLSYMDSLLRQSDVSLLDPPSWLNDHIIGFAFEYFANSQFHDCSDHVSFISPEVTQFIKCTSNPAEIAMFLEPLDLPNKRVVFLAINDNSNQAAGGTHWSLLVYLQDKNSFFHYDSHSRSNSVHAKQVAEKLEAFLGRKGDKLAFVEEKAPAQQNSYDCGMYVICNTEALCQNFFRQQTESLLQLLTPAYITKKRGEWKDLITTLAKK
# Sequence of Caspase-3 (Homo sapiens) (P42574 28-227 limits assumed): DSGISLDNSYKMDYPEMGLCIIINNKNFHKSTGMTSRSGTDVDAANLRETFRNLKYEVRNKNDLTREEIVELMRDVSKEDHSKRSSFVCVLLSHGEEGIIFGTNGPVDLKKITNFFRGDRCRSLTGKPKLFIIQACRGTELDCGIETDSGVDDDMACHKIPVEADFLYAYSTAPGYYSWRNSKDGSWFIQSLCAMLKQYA
# Sequence of Sentrin-specific protease 6 (Homo sapiens) (Q9GZR1 628-1112 limits assumed): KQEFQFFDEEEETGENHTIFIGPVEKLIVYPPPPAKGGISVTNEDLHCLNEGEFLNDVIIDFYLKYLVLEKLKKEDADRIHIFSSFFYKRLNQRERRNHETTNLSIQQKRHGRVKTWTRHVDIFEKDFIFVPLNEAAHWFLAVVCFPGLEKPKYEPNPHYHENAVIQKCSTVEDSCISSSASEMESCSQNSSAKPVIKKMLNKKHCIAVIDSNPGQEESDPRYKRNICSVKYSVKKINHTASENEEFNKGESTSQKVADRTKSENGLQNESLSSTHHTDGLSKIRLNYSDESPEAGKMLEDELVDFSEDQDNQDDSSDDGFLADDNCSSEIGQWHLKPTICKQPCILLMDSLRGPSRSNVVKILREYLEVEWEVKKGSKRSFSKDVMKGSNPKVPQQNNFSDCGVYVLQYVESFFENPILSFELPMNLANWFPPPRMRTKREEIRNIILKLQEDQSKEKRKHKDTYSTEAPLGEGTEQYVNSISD
# Sequence of Protein Mdm4 (Homo sapiens) + E3 ubiquitin-protein ligase Mdm2 (Homo sapiens) (O15151 whole entry, looked up): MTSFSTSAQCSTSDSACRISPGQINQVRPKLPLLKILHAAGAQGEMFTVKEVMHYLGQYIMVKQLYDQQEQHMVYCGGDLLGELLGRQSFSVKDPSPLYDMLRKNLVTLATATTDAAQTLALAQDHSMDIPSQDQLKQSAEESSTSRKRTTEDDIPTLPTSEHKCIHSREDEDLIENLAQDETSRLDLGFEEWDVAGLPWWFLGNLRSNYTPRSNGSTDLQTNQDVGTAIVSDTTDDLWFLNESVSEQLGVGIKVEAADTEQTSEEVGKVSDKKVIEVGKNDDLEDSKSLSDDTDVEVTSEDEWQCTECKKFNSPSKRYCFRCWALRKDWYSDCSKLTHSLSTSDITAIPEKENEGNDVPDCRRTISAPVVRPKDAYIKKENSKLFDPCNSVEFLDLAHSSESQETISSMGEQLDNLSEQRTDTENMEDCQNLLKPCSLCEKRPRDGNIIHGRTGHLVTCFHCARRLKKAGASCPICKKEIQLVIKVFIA
# Sequence of Protein Mdm4 (Homo sapiens) + E3 ubiquitin-protein ligase Mdm2 (Homo sapiens) (Q00987 whole entry, looked up): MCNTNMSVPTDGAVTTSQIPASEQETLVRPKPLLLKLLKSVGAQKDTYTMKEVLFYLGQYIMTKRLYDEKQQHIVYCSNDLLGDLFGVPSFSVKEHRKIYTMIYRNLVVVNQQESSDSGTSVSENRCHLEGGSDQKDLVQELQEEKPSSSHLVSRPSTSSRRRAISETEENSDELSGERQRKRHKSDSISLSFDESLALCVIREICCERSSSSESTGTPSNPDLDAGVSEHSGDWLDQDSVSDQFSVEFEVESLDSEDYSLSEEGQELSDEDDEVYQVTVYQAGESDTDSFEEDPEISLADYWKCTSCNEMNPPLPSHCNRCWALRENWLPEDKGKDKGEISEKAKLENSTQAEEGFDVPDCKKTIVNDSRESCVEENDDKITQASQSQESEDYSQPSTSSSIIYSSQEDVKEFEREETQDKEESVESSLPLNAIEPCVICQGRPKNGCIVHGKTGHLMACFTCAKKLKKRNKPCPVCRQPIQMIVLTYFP
# Sequence of Tumor necrosis factor receptor superfamily member 10B (Homo sapiens) (O14763 whole entry, looked up): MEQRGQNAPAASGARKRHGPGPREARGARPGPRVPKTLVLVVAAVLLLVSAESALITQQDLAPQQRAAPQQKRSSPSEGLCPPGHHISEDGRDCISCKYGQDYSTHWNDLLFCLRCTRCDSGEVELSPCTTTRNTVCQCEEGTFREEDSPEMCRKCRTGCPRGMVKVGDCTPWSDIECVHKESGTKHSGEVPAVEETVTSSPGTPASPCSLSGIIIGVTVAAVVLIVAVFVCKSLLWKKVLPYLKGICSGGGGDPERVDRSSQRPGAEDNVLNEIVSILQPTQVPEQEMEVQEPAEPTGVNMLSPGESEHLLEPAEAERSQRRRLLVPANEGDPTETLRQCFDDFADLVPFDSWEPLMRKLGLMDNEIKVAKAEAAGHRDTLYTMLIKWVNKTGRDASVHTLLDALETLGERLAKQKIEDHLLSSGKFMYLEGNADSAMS
structure (smiles),measurement,setting,value
Cc1oc2c(c1C(=O)N1CCOCC1)C(=O)c1ccccc1C2=O,inhibition,[1],27.7% (inactive)
same,inhibition,[2],61% (active)
same,inhibition,[3],6% (inactive)
same,inhibition,Caspase-3 (Homo sapiens),87.5% (active)
same,inhibition,[4],-2.3% (inactive)
same,inhibition,[5],52.9% (active)
same,activation (fluorescence interference),[6],8.76% (inactive)
same,IC50,[7],> 100 µM (inactive)
Cc1cnc(NC(=O)c2ccccn2)s1,inhibition,[1],74.2% (active)
same,inhibition,[2],75.6% (active)
same,inhibition,[3],92.3% (active)
same,inhibition,Caspase-3 (Homo sapiens),91.7% (active)
same,inhibition,[4],67.2% (active)
same,activity,[8],63.5%
same,activity,[9],64.5%
Cc1cccc(NC(=O)/C=C/c2ccc3c(c2)OCO3)n1,inhibition,[1],81.3% (active)
same,inhibition,[2],81% (active)
same,inhibition,[3],95.8% (active)
same,inhibition,Caspase-3 (Homo sapiens),87.1% (active)
same,inhibition,[4],73% (active)
same,activity,[8],80.4%
same,activity,[9],75.4%
CCOC(=O)/C=C/C(=O)OCC(=O)NC(c1ccccc1)c1ccccc1,inhibition,[10],99.7% (active)
CCOC(=O)/C(=C\c1ccc([N+](=O)[O-])cc1)C(=O)c1cc(C(C)=O)c(Nc2ccccc2)s1,inhibition,[10],100% (active)
same,activity,[8],95.3%
same,activity,[9],95.6%
Cc1ccc(-c2ccc(/C=N/NC(=O)CN3CCOCC3)o2)cc1[N+](=O)[O-],inhibition,[5],27.9% (inactive)
same,activation (fluorescence interference),[6],-3.95% (inactive)
O=C(CN1CCN(S(=O)(=O)c2ccc3ccccc3c2)CC1)NC(=O)NC1CCCCC1,inhibition,[5],26.3% (inactive)
same,activation (fluorescence interference),[6],20% (inactive)
Cc1[nH]c(=O)c(C(=O)/C=C/c2ccccc2)c2c1CCCC2,inhibition,[10],103% (active)
same,inhibition,[11],81.1% (active)
same,inhibition,[12],105% (active)
COc1ccccc1C1C(C#N)=C(N)Oc2c1c(-c1ccccc1)nn2-c1ccccc1 (stereo unspecified),inhibition,[5],19.9% (inactive)
same,activation (fluorescence interference),[6],5.51% (inactive)
CCN(CC)S(=O)(=O)c1ccc(NC(=O)c2cccnc2Cl)c(NC(=O)c2cccnc2Cl)c1,inhibition,[10],75.5% (active)
same,inhibition,[11],91.6% (active)
same,inhibition,[12],62.3% (active)
O=C(Nc1ccc(C(=O)N2CCOCC2)cc1)Nc1cccc(C(F)(F)F)c1,inhibition,[10],84.2% (active)
same,inhibition,[13],58.5% (active)
same,inhibition,[14],108%
same,inhibition,[15],94.7%
Cc1cc(N2CCCC2)ccc1NC(=O)COc1ccc(Cl)cc1,inhibition,[5],28.9% (inactive)
same,activation (fluorescence interference),[6],1.52% (inactive)
CC1CCCCC1NC(=O)/C(C#N)=C/C=C/c1ccccc1[N+](=O)[O-] (stereo unspecified),inhibition,[10],103% (active)
same,inhibition,[11],50.3% (active)
same,inhibition,[12],106% (active)
Cc1ccc(CS(=O)(=O)c2ncc(Cl)c(C(=O)Nc3nnc(C)s3)n2)cc1,inhibition,[10],103% (active)
same,inhibition,[11],31.5% (inactive)
same,inhibition,[12],104% (active)
same,activity,[8],97.2%
same,activity,[9],97.2%
COc1ccc(NC(=O)CN(Cc2ccccc2)S(C)(=O)=O)cc1OC,inhibition,[5],3.82% (inactive)
same,activation (fluorescence interference),[6],2.48% (inactive)
CCOC(=O)C1CCN(C(=O)c2cccc(S(=O)(=O)N(CC)c3ccccc3)c2)CC1,inhibition,[5],27.8% (inactive)
same,activation (fluorescence interference),[6],5.38% (inactive)
